# MbtI inh: blocks the Mycobacterium tuberculosis siderophore enzyme MbtI; P9WFX0; purified MbtI enzyme, fluorescence intensity read-out; inhibition, % (test concentration not listed); 0.89% of 100,000 active; in the data active = inhibition mostly above about 56%, no sharp cut-off; inactive = mostly below about 77%
# Target sequence (P9WFX0 whole entry, looked up): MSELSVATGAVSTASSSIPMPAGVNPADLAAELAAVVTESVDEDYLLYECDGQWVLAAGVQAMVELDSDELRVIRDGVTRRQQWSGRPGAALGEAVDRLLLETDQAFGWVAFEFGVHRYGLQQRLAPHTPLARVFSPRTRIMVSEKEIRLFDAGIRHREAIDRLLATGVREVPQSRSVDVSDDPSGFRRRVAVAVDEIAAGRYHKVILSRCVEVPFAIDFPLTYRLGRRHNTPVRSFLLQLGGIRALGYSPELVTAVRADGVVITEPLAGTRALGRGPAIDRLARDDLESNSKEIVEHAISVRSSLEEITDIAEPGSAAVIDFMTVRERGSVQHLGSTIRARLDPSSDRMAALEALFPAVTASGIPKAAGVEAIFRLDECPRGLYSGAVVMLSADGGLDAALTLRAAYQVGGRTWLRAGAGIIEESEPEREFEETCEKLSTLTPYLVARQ
# PV pol inh: inhibitors of poliovirus RNA polymerase binding and polymerization; P03300; poliovirus polymerase elongation, fluorescence polarization; stronger effect = lower value; % elongation, % (compound at 16.7 µg/mL); 0.66% of 150,000 active; AID 588519; in the data active = % elongation below about 90%
# Mtb MenB inh: blocks the Mycobacterium tuberculosis MenB enzyme; MenB enzyme assay, absorbance read-out; 0.43% of 100,000 active; P9WNP5; inhibition, % (concentration not given with the values); in the data active = inhibition above about 21%, passing the limit was not always enough
# AID504770: E. coli YBA685 growth inhibition, screen for V. cholerae RctB inhibitors; AID 504770; 0.27% of 130,000 active; z-score (no concentration beside the values); E. coli YBA685 rctB-dependent plasmid, OD600 growth, 3 h; stronger effect = lower value; in the data active = z-score below about -2, passing the limit was not always enough
# * = called active by the depositor; . = no result shown; ! = not active in a repeat. Only some compounds are listed: those with a hit (about 1.4% of all), similar ones and a draw of the others.
SMILES,MbtI inh,PV pol inh,Mtb MenB inh,AID504770
NC(=O)n1c(CCC(=O)O)nc2sc3c(c2c1=O)CCC3,21,85*,-28,0
O=C1C=CC(=O)N1c1ccc(C2CCCCC2)cc1,.,.,.,-0.2
O=C(O)CCN1CCC(Cc2ccccc2)CC1,-4,100,-49,-1.4
CN(C)S(=O)(=O)c1ccc(=S)[nH]c1,95*,96,-53,-0.75
O=C(O)c1cc(-c2ccccc2)nc2ccccc12,.,102,1,-0.65
COc1ccc(NS(=O)(=O)c2ccc3oc(SC)nc3c2)cc1,92*,82*,-48,0
CC(C)N(CC(=O)c1cccs1)Cc1ccccc1,100*,98,-8,1.4
Cc1nc2nc(C(F)(F)F)[nH]c2cc1Br,70*,104,-32,0.4
CCOC(=O)c1c(S(=O)(=O)NCC(=O)N2CCN(c3cc(C)ccc3C)CC2)c(C)n(C)c1C,.,99,.,.
O=C(CCS(=O)(=O)c1cccc2nonc12)Nc1ccc(Br)cc1,.,101,.,.
O=C(Oc1c(Cl)cc(Cl)c2cccnc12)c1ccco1,-8,98,-36,-3.4*
Cc1cccc(C(=O)OCCN2C(=O)c3ccccc3C2=O)c1,5,103,-16,0
CC(C)[C@H](NC(=O)c1ccccc1)C(=O)N1CCN(c2ccccc2)CC1,-4,106,3,-0.35
Clc1ccc2c(c1)CCN2,27,100,36*,-2.2
Cc1ccc(-c2csc(-c3nnn(-c4cccc(Cl)c4)c3N)n2)cc1,20,100,16,2.4
CNC(=O)c1sc(NCc2ccco2)nc1C,98*,77*,-25,0.15
O=C(c1ccc(Cl)cc1)N(CCS(=O)(=O)c1ccc(Cl)cc1)Cc1cccs1,-2,103,1,0.35
CC(C)(C)c1ccc(C(=O)Nc2c(C(=O)c3ccc(F)cc3)oc3ccccc23)cc1,.,107,.,.
CCn1c(CS(=O)(=O)c2cc(C)ccc2C)nc2cc(C(=O)O)ccc21,-11,81*,1,-0.55
C=CCN(C(=O)c1ccccc1SCC(=O)NCc1ccco1)c1nc2c(s1)CCCC2,-1,106,-13,2
COc1ccc(-c2cc3nccc(-c4cc(Cl)c(C)cc4O)n3n2)cc1,.,86*,.,.
CCOc1ccccc1/C=C/C(=O)NCC(=O)N1CCC(N(C)C2CCCC2)CC1,93,99,-4,-0.05
Cc1oc2c(c1C(=O)N1CCCCC1)C(=O)c1ccccc1C2=O,-5,.,.,1.4
O=C(C[n+]1cccc(C(=O)Nc2ccccc2)c1)c1ccc(N2C(=O)c3ccccc3C2=O)cc1,57*,102,-89,-2.8
Cc1ccc(-c2n[nH]c(=S)[nH]c2=O)cc1,30,107,-26,0.3
SMILES,MbtI inh,PV pol inh,Mtb MenB inh,AID504770
CC(C)Cn1cc(NC(=O)NCc2cccc(Cl)c2)c2ccccc2c1=O,.,58*,.,.
Cc1cc(Nc2ccc(F)cc2)nc(-n2nc(C)cc2C)n1,.,103,.,.
COC(=O)Cn1c(=O)c2c(nc3n2CCN3c2ccc(F)cc2)n(C)c1=O,.,106,.,.
C=CCNC(=O)c1ccc(-c2cc(C(F)(F)F)ccc2Cl)o1,8,102,-3,1
CC1CCCC(C)N1C(=O)c1ccccc1NS(=O)(=O)c1ccc(F)cc1 (centres undefined),-6,101,.,-0.05
CCn1c2ccccc2c2nc(C)sc21,.,107,-2,-0.55
CCN(CC)CCOC(=O)c1ccc(NC(=O)c2cc3cc(OC)ccc3oc2=O)cc1,.,102,.,.
CCOC(=O)c1cc(C(=O)OCC)n(C)n1,.,104,-5,-0.2
Cc1ccsc1C=Nc1ccc(O)cc1,96*,100,-28,2.2
O=C(O)COc1ncnc2ccccc12,10,104,27*,0.8
CCCNc1c(NS(=O)(=O)c2ccc3[nH]c(=O)oc3c2)c(=O)oc2ccccc12,3,101,11,-0.7
CC(C)(C)OC(=O)N1CCC(c2nc3c(nnn3Cc3ccccc3Cl)c(=O)[nH]2)CC1,-10,104,-17,0.35
COC(=O)Cn1c(C(=O)OC)cc2c1ccn2C,24,103,33*,1.1
N#Cc1c(NC(=O)/C=C/c2cccs2)sc2c1CCC2,.,.,.,-0.45
COC(=O)c1cc(-c2ccco2)nc2c1cnn2Cc1ccc2c(c1)OCO2,-28,71*,3,0.1
O=C(CSc1nc2ccccc2nc1Cc1ccccc1)N1CCc2ccccc21,.,108,.,.
COc1cccc(CNC(=O)Nc2cn(CC(C)C)c(=O)c3ccccc23)c1,.,31*,.,.
Cc1ccc(S(=O)(=O)/N=C2/C=C(Sc3ncn[nH]3)C(=O)c3ccccc32)cc1,88*,.,.,-0.5
Cn1ncc(S(=O)(=O)Cc2ccccc2)c(Cl)c1=O,90*,98,4,-0.2
CCN(CC)c1nc2c(C)cccn2c(=O)c1C=C1C(=O)NC(=O)NC1=O,-6,100,-107,1
Cc1ccc(N2NC(=O)CC2=O)cc1C,.,92,13,-0.45
CCCCc1nc2ccccc2n1CC(=O)N(COCC)c1c(C)cccc1CC,.,109,.,.
O=C1NC(=S)C(=C2CCCC2)S1,77*,89,-27,0.55
CCN(CC)S(=O)(=O)c1ccc2c(c1)nc(CC(=O)O)n2C,94*,81*,-21,0.5
CCN(CC1COc2ccccc2O1)C(=O)c1ccc2c(c1)SC1=NS(=O)(=O)CCN12 (centres undefined),7,84*,-33,1.2
SMILES,MbtI inh,PV pol inh,Mtb MenB inh,AID504770
CCO/C=C1/C(=O)N(c2ccc(OC)cc2)C(=O)c2ccccc21,26,82*,-2,-0.55
CCOc1cc(OCC)c(/C=N/O)c(OCC)c1,.,.,.,0.65
CCOc1cc(C(C#N)N2CCOCC2)ccc1OC (centres undefined),.,.,.,-0.8
C/C(O)=C(\C#N)P(C)(=O)OC(C)C (centres undefined),1,98,41*,1.5
Oc1c(C(Nc2nccs2)c2cccnc2)ccc2cccnc12 (centres undefined),.,.,.,-0.75
COC(=O)C1CCN(C(=O)Cc2ccc(C)cc2)CC1,-1,83*,-9,-0.4
CCCN=C1NN=C(c2cc(C)n(Cc3ccc4c(c3)OCO4)c2C)CS1,-1,108,-9,-1.2
Cc1ccc(NC(=O)CSc2nc3n[nH]c(C)c3c(=N)n2-c2cccc(C)c2)cc1,.,104,.,.
Cc1cc(C)nc(SCCN(C)C)n1,-5,.,.,2
CC(C)(C)/C(O)=C/c1nc2ccccc2oc1=O,-2,97,64*,-0.5
S=c1[nH]c2ccc(Cl)cc2[nH]1,82*,103,-23,-0.55
CC(Oc1ccc(F)cc1)c1n[nH]c(=S)o1 (centres undefined),-7,103,-21,-0.9
CC(=O)Nc1c(C(=O)c2ccc(F)cc2)oc2ccccc12,1,100,64*,2.5
O=C(COc1ncnc2ccc(Br)cc12)N1CCCCC1,-12,103,-4,-0.25
Cn1c(COc2ccccc2)n[nH]c1=S,65*!,102,-42,-0.5
COC(=O)Cc1nc(-c2ccccc2)cs1,10,86*,6,0.05
Cn1c(=O)[nH]c2nncnc2c1=O,6,43*,-152,-1.7
